Results on 25 compounds are retold here after PubChem BioAssay (NCATS).

“And” between values parts separate entries of the source, which are not always exact repeats. Equal values may be shown once. The source made the active and inactive calls. The rule behind the calls is not given here.
Potency is the fitted concentration of half-maximal effect.

This assay is described as follows: Immunotoxin (SS1P) sensitization/mitigation study. Vehicle arm (DMEM) (AID 1159513). The note with it: cell viability with vehicle (DMEM); series mostly up to 46.1 µM; activity, % of control (viability): at the top concentration.
Take `CCOc1cc2ncc(C#N)c(Nc3ccc(F)c(Cl)c3)c2cc1NC(=O)C=CCN(C)C`: the Potency was 14.8 µM (active).

For `CC(C)c1ccccc1Cc1cc(C(=O)Nc2ccc(S(=O)(=O)c3ccccc3C(C)(C)C)cc2)c(O)c(O)c1O`, the Potency was 3.72 µM (active).

For `O=C1[C@H](Cc2ccc(O)cc2)N2C(=O)CCN(C(=O)NCc3ccccc3)[C@H]2CN1Cc1cccc2ccccc12`, the Potency was 2.35 µM (active).

As to `NC(=O)c1ccc(-c2nc(-c3ccc4c(c3)OCCO4)c(-c3ccccn3)[nH]2)cc1`, the “activity, % of control (viability)” value was 84.7% (inactive).

Consider `Cc1ccc2c(c1)C(=O)[C@@]1(O)CCN(c3ccccc3)C1=N2`, for which the “activity, % of control (viability)” value is 87% (inactive).

Regarding `O=C(NCCCNc1nc(Nc2cccc(NC(=O)N3CCCC3)c2)ncc1I)c1cccs1`, the Potency was 20.9 µM (active) and 23.5 µM (active).

Regarding `COc1ccc2c(c1)CC[C@@H](CN(C)CC(=O)O)[C@H]2c1ccccc1`, the “activity, % of control (viability)” value is 106% (inactive).

Take `CC(=O)Nc1sc2c(c1-c1nc3ccccc3s1)CNC2`: the Potency was 23.5 µM (active).

`CCCCCCCCCCCCCCCCCCOP(=O)([O-])OC1CC[N+](C)(C)CC1`: the “activity, % of control (viability)” value is 98.3% [at 29.8 µM] (inactive).

Take `CC=C1NC(=O)[C@H]2CSSCCC=C[C@H](CC(=O)N[C@H](C(C)C)C(=O)N2)OC(=O)[C@H](C(C)C)NC1=O`: the Potency was 0.0019 µM (active).

As for `CN(C)CC=CC(=O)Nc1cc2c(Nc3ccc(F)c(Cl)c3)ncnc2cc1O[C@H]1CCOC1`, the Potency was 6.62 µM (active).

For the compound `Cn1cc(-c2ccc3nnc(Sc4ccc5ncccc5c4)n3n2)cn1`, the “activity, % of control (viability)” value was 101% (inactive).

With `Cc1c(C(=O)Nc2ccc(N3C[C@@H](C)O[C@@H](C)C3)nc2)cccc1-c1ccc(OC(F)(F)F)cc1`, the Potency was 23.5 µM (active).

Regarding `C[C@@H](O[C@H]1OCCN(Cc2n[nH]c(=O)[nH]2)[C@@H]1c1ccc(F)cc1)c1cc(C(F)(F)F)cc(C(F)(F)F)c1`, the Potency is 18.7 µM (active).

Turning to `COc1cc2c(cc1OC)CC(=O)N(CCCN(C)C[C@H]1Cc3cc(OC)c(OC)cc31)CC2`, the “activity, % of control (viability)” value was 101% (inactive).

As to `CC(NCc1ccc2c(c1)nc(NC(=O)c1ccc(-c3cn[nH]c3)s1)n2CC(C)(C)O)C(C)(C)C` (stereo not given), the Potency was 0.0418 µM (active).

`CNC(=O)c1cc(Oc2ccc(NC(=O)Nc3ccc(Cl)c(C(F)(F)F)c3)c(F)c2)ccn1`: the Potency was 26.4 µM (active).

With `CC(C)C[C@@H](C(=O)N[C@H](C(=O)OC1CCCC1)c1ccccc1)[C@H](O)C(=O)NO`, the Potency is 16.6 µM (active).

As for `COc1cc2ncn(-c3cc(OCc4ccccc4C(F)(F)F)c(C(N)=O)s3)c2cc1OC`, the Potency was 0.166 µM (active).

For the compound `C=CC(=O)Nc1cc2c(Nc3ccc(F)c(Cl)c3)ncnc2cc1C#CC(C)(C)N1CCN(C)CC1`, the Potency was 16.6 µM (active).

Turning to `Cc1ccc(C(=O)N(CCCN)[C@@H](c2nc3cc(Cl)ccc3c(=O)n2Cc2ccccc2)C(C)C)cc1`, the Potency is 0.0053 µM (active).

Regarding `CC(=O)OCC(=O)[C@@]1(O)[C@H](C)C[C@H]2[C@@H]3C=C(C)C4=Cc5c(cnn5-c5ccccc5)C[C@]4(C)[C@@H]3[C@@H](O)C[C@@]21C`, the Potency was 26.4 µM (active).

As for `COc1cc(Nc2ncc(F)c(Nc3ccc4c(n3)NC(=O)C(C)(C)O4)n2)cc(OC)c1OC`, the Potency is 16.6 µM (active).

Regarding `Cc1cnc(Nc2ccc(F)cc2Cl)nc1-c1c[nH]c(C(=O)N[C@H](CO)c2cccc(Cl)c2)c1`, the Potency is 20.9 µM (active).

With `CCC(=O)N1CCN(c2ccc(-n3c(=O)ccc4cnc5ccc(-c6cnc7ccccc7c6)cc5c43)cc2C(F)(F)F)CC1`, the Potency is 0.0209 µM (active).
